From PubChem
PostGolgi yeast: growth inhibition of a yeast mutant, post-Golgi transport screen | post-Golgi transport phenotypic cell assay | inhibition, % at 10 µM | 0.9% of 98,000 active;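 further: yeast cells grown in 1536-well plates; yeast grown about 18 h at 30C before absorbance read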
CYP2C19 inhib: inhibitors of human CYP2C19; CYP2C19 Supersomes, luciferin-H EGE luminescence, 30 min; inhibition, % at 5 µM; 21% of 96,000 active; AID 778;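 active means CYP2C19 inhibition above a set limit at 5 µM in the primary screen, cut at about 50% in these data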
CYP2C9 inhib: human CYP2C9 inhibition | AID 777 | CYP2C9 Supersomes, luciferin-H conversion, luminescence | inhibition, % at 5 µM | P11712 | 20% of 96,000 active;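 active means blocking of liver enzyme CYP2C9 beyond about 50% at 5 µM, limit read from the data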
Target sequence (P11712 whole entry, looked up): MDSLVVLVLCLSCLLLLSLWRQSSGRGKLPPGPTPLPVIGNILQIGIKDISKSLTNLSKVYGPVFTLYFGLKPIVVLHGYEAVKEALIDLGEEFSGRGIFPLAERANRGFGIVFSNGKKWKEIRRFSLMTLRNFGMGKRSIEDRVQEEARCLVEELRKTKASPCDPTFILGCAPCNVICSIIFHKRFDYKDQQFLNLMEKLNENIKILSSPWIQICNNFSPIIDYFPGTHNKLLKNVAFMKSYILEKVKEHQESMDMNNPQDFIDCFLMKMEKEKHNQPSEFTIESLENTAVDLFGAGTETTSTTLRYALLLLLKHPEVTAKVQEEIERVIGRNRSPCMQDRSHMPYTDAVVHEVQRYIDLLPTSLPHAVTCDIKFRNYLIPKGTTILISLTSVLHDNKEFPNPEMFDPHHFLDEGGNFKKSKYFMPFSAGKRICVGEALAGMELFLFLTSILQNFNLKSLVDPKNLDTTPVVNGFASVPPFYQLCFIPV
PostGolgi ctrl: yeast control strain growth, post-Golgi counter-screen | inhibition, % at 10 µM | efflux-deficient yeast background strain, growth absorbance A615, 16 h | 5% of 98,000 active | AID 738
CYP2C19 activ: increases human CYP2C19 enzyme activity | recombinant CYP2C19, luciferin-H EGE luminescence; hits give high values; 0 = fully inhibited enzyme, 1 = untreated enzyme | activation factor at 5 µM | 96,000 tested, under 10 active | AID 1025;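 active means activation factor of at least 2 at 5 µM in the primary screen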
CYP2C9 act: activators of human CYP2C9 | activation factor at 5 µM | recombinant CYP2C9, luciferin-H conversion, luminescence; hits give high values; factor 1 = untreated enzyme, 0 = blocked | P11712 | 1.4% of 96,000 active | AID 1024;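 active means activation factor of 2 or more for CYP2C9 at a 5 µM dose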
Large screens that a line does not name were inactive; ! = not confirmed by another sample. Most compounds without a hit are left out; they make up all but 32% or so of the library. Unless noted, no stated cut-off is given here; in the data, active means inhibition above about 30%; inactive means the rest.

COc1ccc(OCCCSc2ncccn2)cc1	CYP2C19 inhib 63.5
CC(C)(C)NC(=O)C(c1ccccc1)N(C(=O)c1ccco1)C1CC1 (centres undefined)	none
Cn1c(=O)[nH]c(=O)c2c1nc(N1CCC(Cc3ccccc3)CC1)n2Cc1ccccc1	none
CS(=O)(=O)c1ccc(Sc2nc3ccccc3[nH]2)c([N+](=O)[O-])c1	CYP2C19 inhib 91.2, CYP2C9 inhib 78.6
COc1ccc(O)c(-c2cc(C(F)(F)C(F)F)nc(-c3ccccc3)n2)c1	none
CCSC1=C(C#N)C2(CCCC2)C(C#N)=C(N)N1	CYP2C19 inhib 95, CYP2C9 inhib 95
O=C(COC(=O)c1ccccc1NC(=O)c1ccco1)NCc1ccc2c(c1)OCO2	none
O=S1(=O)N=C(Nc2ccc(O)c(CN3CCCCC3)c2)c2ccccc21	none
COc1ccc(NC(=O)CN(C2CCCCC2)S(C)(=O)=O)cc1Cl	none
CC(C)Oc1cccc(-c2nnc(SCC(=O)Nc3ccc4c(c3)OCCO4)n2N)c1	CYP2C19 inhib 50.3, CYP2C9 inhib 70.6
CC(C)CN(CC(C)C)c1nc(N)c(C#N)c(CC#N)c1C#N	CYP2C19 inhib 69, CYP2C9 inhib 86
O=C(NCc1ccccn1)C(C(=O)c1ccc(F)cc1)n1ccccc1=O (centres undefined)	none
O=C(C1COc2ccccc2O1)N1CCn2c(nc3ccccc32)C1 (centres undefined)	CYP2C19 inhib 84.7
Cc1nc(CC(=O)c2c(C)cc(O)cc2O)cs1	none
COc1cc(NC(=O)C2CCCCC2)c(OC)cc1NC(=O)CN1CCCCC1	none
CNC(=S)N1N=C(c2ccc(C)cc2)CC1c1ccc(Cl)cc1 (centres undefined)	CYP2C9 inhib 90, PostGolgi ctrl 44
CC1=CC(C)(C)C(C(=O)O)C(C(=O)O)C1 (centres undefined)	none (no result: PostGolgi yeast, PostGolgi ctrl)
O=C(Nc1ccccc1N1CCCCC1)c1ncoc1-c1ccc(F)cc1	none
CCOc1ccccc1OCC(=O)Nc1ccc(N2CCCCC2)cc1	CYP2C9 act 2.6
Cc1ccc(S(=O)(=O)N2CCN(C(=O)CSc3nnc(C)s3)C2)cc1	none
COC(=O)c1sc(OC)cc1OCc1ccc(C)cc1	CYP2C19 inhib 53
CCc1c(C)nc2ncnn2c1Nc1ccc(C#N)c(Cl)c1	none
COc1cccc(-c2nn3c(-c4ccccn4)nnc3s2)c1	CYP2C19 inhib 52
CCC1CCCCN1Cc1ccc(OC)c(C)c1 (centres undefined)	none
CNC(=O)c1sccc1SCc1c(Cl)cccc1Cl	PostGolgi ctrl 46
CCN(CCNC(=O)CS(=O)(=O)Cc1nc(-c2cccc(OC)c2)oc1C)c1ccccc1	CYP2C19 inhib 78.3, CYP2C9 inhib 87.0
Cc1ccccc1Cn1nc(C)c(NC(=O)c2cc3nc(-c4ccco4)cc(C(F)(F)F)n3n2)c1C	none
Cc1noc2ncnc(Oc3ccc4ccccc4c3)c12	PostGolgi ctrl 31.1
COCCNC(=O)c1nn(-c2cc(OC)cc(OC)c2)c(=O)c2ccccc12	none
CCCn1c(SCC(=O)Nc2ccc3c(c2)OCCO3)nnc1-c1ccco1	CYP2C19 inhib 72.7, CYP2C9 inhib 91.5
O=C(NCCc1ccccc1)C1CCCN1C(=O)Nc1ccc(F)cc1 (centres undefined)	none
CCOc1ccc2nc(NC(=O)C3CCN(c4cnccn4)CC3)sc2c1	none
Cc1ccc(C)c(N(CC(=O)NC2CCCCC2)C(=O)CCC(=O)Nc2ccccn2)c1	CYP2C19 inhib 65.9, CYP2C9 inhib 80.2 (no result: PostGolgi yeast, PostGolgi ctrl)
Cc1cc(/C=N/n2cnnc2)c(C)n1-c1ccc(OCc2ccc(F)cc2)cc1	PostGolgi ctrl 61
CC1(C(=O)O)CCC(C(=O)NC2CCCCC2)C1(C)C (centres undefined)	none
Cc1ccc(S(=O)(=O)CCc2ccccn2)cc1	none
Cc1nc2ccccc2c2oc(C(=O)N3CCc4ccccc4C3)cc12	PostGolgi ctrl 35
COCc1nnc(SCC(=O)NCc2ccccc2)n1-c1ccccc1	none
O=C(Nc1ccccc1Cl)N1CCn2c(nc3ccccc32)C1	CYP2C19 inhib 52.1
Cc1ccc(OCCSc2nnc(-c3ccncc3)n2C)cc1	CYP2C19 inhib 93
Cc1cc2cc(C(c3nnnn3C3CCCC3)N(Cc3cccnc3)Cc3ccco3)c(=O)[nH]c2cc1C (centres undefined)	CYP2C19 inhib 60.4, CYP2C9 inhib 60.1
Cc1ccnc(NC(=O)CCC2CCCCC2)c1	CYP2C19 inhib 86
Oc1ccccc1-c1cc(-c2ccco2)[nH]n1	CYP2C9 inhib 51, PostGolgi ctrl 30
CCCn1c(N)c(C(=O)CSc2nc(C)cs2)c(=O)n(C)c1=O	PostGolgi yeast 35.4
CCSc1nc(N)nc(-c2cccs2)c1C#N	CYP2C9 inhib 72, PostGolgi ctrl 40
Nc1nc(SCc2nc3scc(-c4ccccc4)c3c(=O)[nH]2)n[nH]1	CYP2C9 inhib 50.0
COc1cc(-c2nc(-c3ccc4c(c3)-c3ccccc3S4(=O)=O)c(-c3ccccc3)[nH]2)cc(OC)c1O	CYP2C19 inhib 79, CYP2C9 inhib 78
O=C(NCc1cccnc1)c1c[nH]c2cc3c(cc2c1=O)OCCO3	none
C=C(C)Cn1c(N2CCC(Cc3ccccc3)CC2)nc2c1c(=O)[nH]c(=O)n2C	PostGolgi ctrl 54.5 (no result: CYP2C19 inhib, CYP2C9 inhib, CYP2C19 activ, CYP2C9 act)
CCOc1ccc(-c2cc(CCCC(=O)NCCc3ccc(OC)c(OC)c3OC)no2)cc1	CYP2C9 inhib 66
O=C(CCOc1ccccc1)NCC(c1ccco1)N1CCCCC1 (centres undefined)	CYP2C19 inhib 66
CCOc1ccccc1NC(=O)C1CCN(S(=O)(=O)c2c(C)noc2C)CC1	none
O=S(=O)(/N=C/c1c(O)ccc2ccccc12)c1cccs1	none
COc1ccc(O)c(-c2cn[nH]c2-c2cccs2)c1	CYP2C19 inhib 99, CYP2C9 inhib 88
N#Cc1c(SCC(=O)Nc2nccs2)nc2c(c1-c1ccco1)CCCC2	CYP2C9 inhib 70
Cc1ccc(NC(=O)N(Cc2ccc3c(c2)OCO3)Cc2cc3cc4c(cc3[nH]c2=O)OCCO4)cc1	PostGolgi ctrl 56
COc1ccccc1C1C(C(=O)c2sc(C)nc2C)=C(O)C(=O)N1CCN1CCOCC1 (centres undefined)	none
CN(C(=O)c1cccnc1)c1nnc(-c2cnccn2)s1	none
O=C(NCC(c1ccco1)N1CCCC1)c1ccccc1F (centres undefined)	none
Cc1cc(C)cc(N2CC34C=CC(O3)C(C(=O)OCC(=O)NCc3ccco3)C4C2=O)c1 (centres undefined)	none
CCS(=O)(=O)CCSc1nc(C)cc(C)c1C#N	none
O=C(Nc1ccc(Cl)cc1)NC1CCCCC1Cc1ccco1 (centres undefined)	CYP2C9 inhib 59
Cc1ccc(N=Cc2sc(O)c3ccccc23)c(C)c1	CYP2C9 inhib 62.7
COc1ccc2cc3cc(C(=O)NCCCN4CCOCC4)oc3nc2c1	none
Cc1cnc(NC(=O)c2cc3c(C)nn(-c4ccccc4)c3s2)s1	CYP2C19 inhib 56, CYP2C9 inhib 66
CCN(CC)c1ccc(-c2nn3c(-c4n[nH]c5c4CCC5)nnc3s2)cc1	PostGolgi ctrl 43.5
